From PubChem BioAssay
Compounds with a hit are over-represented: about 0.98% of the library has one in this group of screens.
Mtb betalactam: beta-lactam sensitization of Mtb H37Rv | 330,000 compounds, 0.27% hits | AID 434955 | inhibition, % at 25 µM | M. tuberculosis H37Rv growth with meropenem, percent inhibition; call rule not given here;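 further: growth measured after seven days incubation then overnight dye step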
Mtb UGM inh: inhibitors of M. tuberculosis UDP-galactopyranose mutase. P9WIQ1. purified UGM, fluorescence polarization probe displacement. inhibition, % at 10 µM. 320,000 compounds, 0.06% hits. AID 504406; in the data active means inhibition above about 10%, passing the limit was not always enough
Yp Topo-I inh: inhibitors of Yersinia pestis topoisomerase I. 360,000 compounds, 0.064% hits. activity, % at 10 µM. Y. pestis Topo-I cleavage product accumulation, plate reader. AID 504884; in the data active means activity above about 50%, passing the limit was not always enough
PfHsp40 rescue: restores yeast growth despite PfHsp40 toxicity; S. cerevisiae expressing PfHsp40, growth rescue, ATP luminescence; growth rescue, % at 12.5 µM; 340,000 compounds, 0.68% hits; in the data active means growth rescue above about 28%, passing the limit was not always enough;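 further: yeast W303a lacking pdr1 and pdr3 grown in galactose medium; growth measured after three days at 30 °C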
FadD28 binding: blocks FadD28 binding to the bisubstrate probe; fluorescence polarization; inhibition, % at 12.5 µM; 360,000 compounds, 0.22% hits; in the data active means inhibition above about 8.5%, passing the limit was not always enough
Rv3671c inh: inhibits the M. tuberculosis serine protease Rv3671c. P9WHR9. inhibition, % at 5.96 µM. 320,000 compounds, 0.048% hits; in the data active means inhibition above about 38%;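 further: extracellular domain of Rv3671c used as enzyme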
Target sequence (P9WHR9 whole entry, looked up, the tested form may be a part): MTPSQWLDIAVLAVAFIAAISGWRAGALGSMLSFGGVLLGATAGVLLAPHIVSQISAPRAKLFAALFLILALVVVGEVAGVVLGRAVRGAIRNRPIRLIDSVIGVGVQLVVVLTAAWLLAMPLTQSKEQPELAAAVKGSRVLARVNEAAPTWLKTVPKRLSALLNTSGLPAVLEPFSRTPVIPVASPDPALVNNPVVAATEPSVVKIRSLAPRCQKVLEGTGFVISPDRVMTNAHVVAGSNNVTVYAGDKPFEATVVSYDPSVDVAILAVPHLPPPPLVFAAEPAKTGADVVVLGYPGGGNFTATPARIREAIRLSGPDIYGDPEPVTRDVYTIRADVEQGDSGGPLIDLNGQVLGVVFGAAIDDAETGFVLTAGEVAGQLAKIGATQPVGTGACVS
Large screens that a line does not name were inactive; ! = not confirmed by another sample.

Cc1ccc(S(=O)(=O)N2c3ccccc3OCC2c2ccccc2)cc1 (configuration not stated)	Mtb betalactam inconclusive
N#CCSc1nc(-c2ccccc2)cs1	PfHsp40 rescue 36
O=C1OC(c2cccs2)Sc2ccccc21 (configuration not stated)	none (no result: Mtb betalactam, Mtb UGM inh, Yp Topo-I inh, PfHsp40 rescue, Rv3671c inh)
CC(C)C[C@H]1CN([C@@H](Cc2ccccc2)CN2CCC[C@@H]2CN2C(=O)C(=O)NC[C@@H]2Cc2ccccc2)C(=O)C(=O)N1CCc1ccccc1	none (no result: Mtb betalactam, Mtb UGM inh, Yp Topo-I inh, PfHsp40 rescue, Rv3671c inh)
Cc1ccc(C(=O)OCc2nnc(-c3ccc(Br)cc3)o2)cc1	PfHsp40 rescue 27.0
CC(C)(C)C(O)C(Cc1ccccc1Cl)n1cncn1 (configuration not stated)	PfHsp40 rescue 276
Cc1ccc(C(=O)C(SC(C)(C)C)n2cncn2)cc1 (configuration not stated)	PfHsp40 rescue 467
COc1cc(NC(=O)Nc2nc(C(N)Cc3ccc(C(F)(F)F)cc3)cs2)cc(OC)c1OC (configuration not stated)	none (no result: Mtb betalactam, Mtb UGM inh, PfHsp40 rescue, Rv3671c inh)
COc1ccccc1C(=O)NC(CCSC)C(=O)NNC(=O)c1ccc(F)cc1 (configuration not stated)	none
C=CCN(CC=C)C(=S)NC(=O)c1ccc(C)c(Br)c1	PfHsp40 rescue 296
O=C(O)CCNc1cc(N2CCN(C(=O)c3ccco3)CC2)c2noc3c2c1C(=O)c1ccccc1-3	FadD28 binding 22.2
O=C1c2ccccc2NC(c2ccc(-c3cccs3)o2)N1O (configuration not stated)	PfHsp40 rescue 58
Cc1nc2ccc(NC(=O)Cc3ccc4c(c3)OCCO4)cc2s1	PfHsp40 rescue 769
CC(C)=CCc1c(O)cc2c(=O)c3ccc(O)cc3oc2c1O	PfHsp40 rescue 147
CCNC(=O)C1(C)CCCN(C(=O)c2nc(C)oc2C)C1 (configuration not stated)	none (no result: Mtb betalactam, Mtb UGM inh, PfHsp40 rescue, Rv3671c inh)
Cc1[nH]c2ccccc2c1C(C#N)(C#N)C1C(=O)c2ccccc2C1=O	FadD28 binding 17.9
O=C(CN1c2ccccc2Sc2ccccc21)NNC(=S)Nc1ccc(Cl)cc1	PfHsp40 rescue 75
CC1(C(=O)NS(=O)(=O)Cc2cccc(Cl)c2)CCN1C(=O)c1cccc(F)c1 (configuration not stated)	none (no result: Mtb betalactam, Mtb UGM inh, PfHsp40 rescue, Rv3671c inh)
O=S(=O)(NC1CCCCCC1)c1ccc(Br)s1	PfHsp40 rescue 59
C=Cc1c(C)c2cc3[nH]c(cc4nc(cc5nc(cc1[nH]2)C(C)=C5CCC(=O)O)C(CCC(=O)O)=C4C)c(C)c3C=C	FadD28 binding 43!
Cc1ccc(C(=O)CN2C(=O)c3ccccc3S2(=O)=O)cc1	none
CSc1nc2ccc(NC(=O)c3ccco3)cc2s1	none
Cn1nnnc1Sc1ncnc2scc(-c3ccsc3)c12	none
O=C(c1ccco1)N1CCN(Cc2nnc(-c3cccc(Br)c3)o2)CC1	none
Oc1ccccc1N=Cc1ccc[nH]1	PfHsp40 rescue 55
O=C(N/N=C/c1cn(-c2ccccc2)nc1-c1cc2ccccc2o1)c1ccncc1	PfHsp40 rescue 179.9
O=C(c1ccco1)N1CCN(C(=O)c2ccccc2OCc2ccc(Cl)cc2)CC1	PfHsp40 rescue 253
O=C1C=C(N2CC2)c2ccccc2C1=O	FadD28 binding 8.9 (no result: Mtb betalactam, Mtb UGM inh, PfHsp40 rescue, Rv3671c inh)
O=c1cc(-c2ccc(O)cc2)oc2c(-c3c(O)cc(O)c4c(=O)cc(-c5ccc(O)cc5)oc34)c(O)cc(O)c12	none (no result: Mtb UGM inh)
O=C(Nc1ccccc1O)c1ccccc1O	none
C(=Nc1ccccc1)c1ccc[nH]1	none (no result: Mtb betalactam, Mtb UGM inh, Rv3671c inh)
CC(=NNC(=S)N1CCCCC1)c1cccc(C)n1	none (no result: Mtb betalactam, Mtb UGM inh, Rv3671c inh)
CCc1nn(C(C)C(=O)N2CCN(c3ccc(OC)cc3)CC2)c(=O)c2cc3occc3n12 (configuration not stated)	PfHsp40 rescue 112
Clc1ccc2c(c1)c1cc(Cl)ccc1n2CN1CCOCC1	PfHsp40 rescue 367.4
CC1C(=O)N(Cc2cn(CCC3OCCCO3)nn2)CCS(=O)(=O)N1Cc1ccc(-c2ccc(F)nc2)cc1 (configuration not stated)	none (no result: Mtb betalactam, Mtb UGM inh, PfHsp40 rescue, Rv3671c inh)
O=S(=O)(c1cccc(Cl)c1)N1CCN(S(=O)(=O)c2ccc3c(c2)OCCO3)CC1	PfHsp40 rescue 43.5
Cc1ccc(S(=O)(=O)N(C(=O)c2ccncc2)c2ccc(OC(=O)c3ccncc3)cc2)cc1	PfHsp40 rescue 372.5
O=C(CSc1nnc(-c2ccccc2O)n1Cc1ccccc1)NNC(=O)c1ccccc1O	PfHsp40 rescue 305
O=[N+]([O-])c1ccc2oc(/C=C/c3ccc(O)cc3)nc2c1	none (no result: Mtb betalactam, Mtb UGM inh, PfHsp40 rescue, Rv3671c inh)
NC(=O)c1cccc(Nc2nc(C(N)COCc3ccccc3)cs2)n1 (configuration not stated)	none (no result: Mtb betalactam, Mtb UGM inh, PfHsp40 rescue, Rv3671c inh)
CCn1c2ccccc2c2cc(CNCCCN3CCOCC3)ccc21	none
NC(=O)C(NN=C(c1ccccc1)c1ccccc1)c1ccccc1 (configuration not stated)	none (no result: Mtb betalactam, Mtb UGM inh, PfHsp40 rescue, Rv3671c inh)
Oc1ccc(Br)cc1/C=N/n1c(C2CCCCC2)n[nH]c1=S	Mtb betalactam inconclusive, FadD28 binding 16
O=C(O)c1cc(O)c2c(c1)[C@H]([C@H]1c3cc(C(=O)O)cc(O)c3C(=O)c3c(O[C@@H]4O[C@H](CO)[C@@H](O)[C@H](O)[C@H]4O)cccc31)c1cccc(OC3O[C@H](CO)[C@@H](O)[C@H](O)[C@H]3O)c1C2=O (some centres not stated)	PfHsp40 rescue inconclusive, FadD28 binding 29, Rv3671c inh 75
